Screens as filed in PubChem BioAssay.
AI-2 QS mod: modulates the Vibrio harveyi AI-2 quorum sensing system | AID 2094 | activity change, % at 7.5 µM | actives 0.4% (n = 300,000) | Vibrio harveyi JMH597 AI-2 luminescence/OD600 ratio, 9 h; active compounds read low; strain lacks LuxN and CqsS sensors; 0 = neutral-control median; in the data active means activity change below about -75%, passing the limit was not always enough;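 further: luminescence divided by OD600 gain over 9 h not by final OD600 alone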
HIF act: HIF pathway transcriptional activation; AID 1910; U2OS HRE-luciferase reporter, luminescence; normalized: DMSO 0%, desferrioxamine 100%; actives 0.32% (n = 300,000); activation, % at 7.5 µM (by protocol);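 active means mean activation of at least 10% of the iron chelator positive control signal, with at least half of replicates also reaching 10%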
ALR H2O2 inh: human ALR oxidase inhibition via reduced H2O2; purified ALR, DTT oxidation, H2O2 HRP-luminol luminescence; inhibition, % (test concentration not listed); actives 3.8% (n = 290,000); AID 485317;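 active means mean replicate inhibition above about 79%, with every replicate also reaching it, limit read from the data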
Target sequence (P55789 whole entry, looked up): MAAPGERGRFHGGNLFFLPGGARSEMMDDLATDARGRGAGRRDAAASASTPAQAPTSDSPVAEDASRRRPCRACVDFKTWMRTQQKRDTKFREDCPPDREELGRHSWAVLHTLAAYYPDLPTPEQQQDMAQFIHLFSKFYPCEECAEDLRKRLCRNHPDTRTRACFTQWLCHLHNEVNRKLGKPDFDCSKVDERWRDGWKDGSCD
SUMO Mot1 rescue: inhibitors of SUMOylation pathway: yeast Mot1-301 growth rescue; growth rescue, % at 18.8 µM; S. cerevisiae Mot1-301 growth rescue, ATP luminescence, 38.5C; percent above DMSO median, 100 means doubled; actives 1% (n = 320,000); AID 2716;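 active means every valid replicate shows activation above 250% relative to neutral control wells; inactive means the rest, any valid replicate at or below 250%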
Numbers stand for hits; – = inactive; · = no result shown. This is a sample that favours compounds with a hit; in the whole collection about 4.8% have one here.

SMILES	AI-2 QS mod	HIF act	ALR H2O2 inh	SUMO Mot1 rescue
COC(=O)c1sc(N2C(=O)C(=O)/C(=C(/O)c3ccc(C)cc3)C2c2ccco2)nc1C (configuration not stated)	–	–	92	–
COc1ccc(-c2nc(CS(=O)(=O)CC(=O)NCc3ccccc3OC)c(C)o2)cc1	–	–	99	–
Oc1ccc(-c2nc3cnccn3c2Nc2ccc3c(c2)OCCO3)cc1	–	–	98.9	–
O=C(CC1CC2CCC1C2)NC1CCCCCCC1 (configuration not stated)	–	–	–	–
O=C(O)CCN1c2ccccc2Sc2ccccc21	–	–	82	–
O=C(c1cc2ccccc2[nH]1)N(Cc1cccnc1)CC1CCCN(C2CCCCC2)C1 (configuration not stated)	–	–	–	–
Cc1cc(S(=O)(=O)ON2C(=O)c3ccccc3C2=O)ccc1F	–	37	–	–
COc1cccc(CN(C)C(=O)c2cc(-c3cccs3)nc3ccccc23)c1	–	–	–	–
COc1ccccc1Nc1nc(-c2ccccc2)nc2ccccc12	–	–	–	–
NNc1nc(-c2ccccc2)cs1	–	–	99	–
COc1cc(/C=C(\C#N)C(=O)N2CCOCC2)cc(Br)c1O	–	–	–	–
CC1CCN(S(=O)(=O)c2ccc3c(c2)NC(=O)CS3)CC1	–	–	–	–
CCOC(=O)N1CCC(NS(=O)(=O)c2cc(C(=O)OC)n(C)c2)CC1	–	–	–	–
N#CCn1c(CN2CCCC2)nc2ccccc2c1=O	–	–	–	–
CCOc1ccc(C2=CSC3=NCCN23)cc1Cl	–	–	–	–
CC1=NN(Cc2ccccc2)C(=O)C1C(c1ccccc1)C(C#N)C#N (configuration not stated)	–	–	98	–
N#C/C(=C\c1ccncc1)C(=O)Nc1ccc(C(=O)O)cc1	–	–	95	–
CC(C)(C)OC(=O)N1CCC(NC(=O)c2[nH]cnc2C(=O)Nc2cccc(Cl)c2)CC1	·	·	–	–
CC[C@@]1(O)C(=O)OCc2c1cc1n(c2=O)Cc2cc3c(N)cccc3nc2-1	–	17.0	–	–
CC(=O)c1cc(CN2CCC(C(=O)Nc3ccc(-n4nc(C)cc4C)cc3)CC2)cs1	–	–	–	–
Cc1ccc2nc(SCC(=O)Nc3ccc(C)c([N+](=O)[O-])c3)[nH]c2c1	–	–	87.4	–
Cc1ccn2c(Nc3ccccc3C)c(-c3ccccn3)nc2c1	–	12	·	–
O=C(CSc1nccn(-c2cccc(F)c2)c1=O)Nc1ccc(Cl)cc1F	·	–	99	–
CC(C)(C)c1nc(SCC(=O)NNC(=O)c2ccccc2)c2ccccc2n1	–	–	–	–
O=C(CN1CCN(c2ccccc2O)CC1)NC(c1ccccc1)c1ccccc1	–	–	–	–
SMILES	AI-2 QS mod	HIF act	ALR H2O2 inh	SUMO Mot1 rescue
CCN1CCN(Cc2c(C(=O)N/N=C(\C)c3ccc(Cl)c(Cl)c3)nnn2-c2nonc2N)CC1	–	–	·	–
COc1cc(/C=C2\N=C3CCCCCN3C2=O)ccc1O	–	–	99	–
Cc1ccccc1Nc1c(N)c(=O)oc2ccccc12	–	–	99	–
CSc1ccc(/C=C(/Sc2nnc(-c3ccccc3)o2)C(=O)O)cc1	–	–	–	–
Cc1ccc(CSC2=NCCN2C(=O)c2ccco2)cc1	–	·	95	–
CC(C)(C)Nc1c(-c2ccc(O)cc2)nc2ccc(Cl)cn12	–	–	–	–
COC(=O)c1c(NC(=O)/C=C/c2ccco2)sc2c1CCC2	–	–	92	–
CCC1CCCCN1Cc1c(O)ccc2c(=O)c(-c3ccccc3OC)coc12 (configuration not stated)	–	45	–	–
Oc1ccc(-c2csc(Nc3ccccn3)n2)c(O)c1	·	–	92.9	–
Cc1ccc(-n2nnc3c(=O)n(Cc4cc(C)ccc4C)cnc32)cc1	–	–	–	–
CCOc1ccc(N(C(C)C(=O)N2CCOCC2)S(C)(=O)=O)cc1 (configuration not stated)	–	–	–	–
O=C(Nc1ccccc1O)c1ccc2c(c1)C(=O)N(N1C(=O)c3ccccc3C1=O)C2=O	–	–	–	–
Cc1ccc(CNC(=O)CCNC(=O)N2CCn3c2nc2ccccc23)cc1	–	–	94	–
Cc1ccccc1NN=Nc1nc2c([nH]1)c(=O)n(C)c(=O)n2C	·	·	·	–
Cc1nc(SCc2nc3ccc([N+](=O)[O-])cc3[nH]2)c2oc3ccccc3c2n1	·	·	·	–
CCOc1ccc(C(=O)Cn2cnc3ccccc3c2=O)cc1	–	–	–	–
CC(=O)N1CCC[C@H]1C(=O)O	–	–	·	–
